Assay [1] is described as follows: Nuclear factor erythroid 2-related factor 2/antioxidant responsive element (Nrf2/ARE) small molecule agonists: qHTS cell viability counter screen in human keratinocytes (AID 1919968; active means well fitted curve in the direction sought with a large enough effect in the repeat runs; an effect the other way counts as inactive or inconclusive; further: nearly all actives have a fitted effect of over 55% in size). In short, it runs like this: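 Viability counter-screen: KeratinoSens reporter cells, DMSO-delivered compounds, 23 h at 37 C, CellTiter-Fluor fluorescence.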
Assay [2] in a line: Nuclear factor erythroid 2-related factor 2/antioxidant responsive element (Nrf2/ARE) small molecule agonists: luciferase reporter gene qHTS assay in human keratinocytes (AID 1919969). Further: nearly all actives have a fitted effect of over 35% in size. Further: potency means the concentration at half of the fitted maximal effect.
Assay [3] concerns the target Gonadotropin-releasing hormone receptor (Homo sapiens) (UniProt P30968). In words: Human gonadotropin-releasing hormone receptor (GnRHR) small molecule agonists, calcium flux assay in GnRHR-HEK293 cells (AID 1920063). Further: nearly all actives have a fitted effect of over 35% in size. In outline:
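Tox21-format agonist screen using human GnRHR-expressing HEK293 cells and a fluorescent calcium dye; kinetic 3-min fluorescence reading after compound addition, 15-point concentration series run in triplicate.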

The target in assay [4] is KiSS-1 receptor (Homo sapiens) (UniProt Q969F8). In words: Human kisspeptin (KISS1R) small molecule agonists, calcium flux assay in KISS1R-HEK293 cells (AID 1920064; active means well fitted curve in the direction sought with a large enough effect in the repeat runs; an effect the other way counts as inactive or inconclusive). In short, it runs like this: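 Intracellular calcium mobilization in KISS1R-HEK293 cells was recorded by fluorescence (Ex/Em 480/540) for 3 min following compound addition to cells pre-loaded 1 h with calcium dye.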
Chain of KiSS-1 receptor (Homo sapiens) (Q969F8 whole entry, looked up): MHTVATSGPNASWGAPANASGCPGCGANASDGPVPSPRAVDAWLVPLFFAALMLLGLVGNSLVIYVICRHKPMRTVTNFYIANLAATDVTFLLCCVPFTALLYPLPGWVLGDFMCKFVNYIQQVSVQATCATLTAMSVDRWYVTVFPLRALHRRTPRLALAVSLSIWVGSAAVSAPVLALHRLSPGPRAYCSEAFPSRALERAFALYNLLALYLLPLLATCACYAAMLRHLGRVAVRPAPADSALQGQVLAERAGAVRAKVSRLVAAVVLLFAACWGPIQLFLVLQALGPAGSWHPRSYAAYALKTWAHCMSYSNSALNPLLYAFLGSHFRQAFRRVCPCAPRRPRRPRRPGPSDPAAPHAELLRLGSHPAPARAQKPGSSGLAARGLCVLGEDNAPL

Assay [5] in a line: G protein-coupled receptor (GPCR) small molecule agonists, calcium flux assay: HEK293 wild type cell line counter screen (AID 1920065). In outline:
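In this agonist-mode screen, ATP is the positive control and DMSO the vehicle. Cells grow 18 h before a 1 h dye incubation at 37 C; signal is taken at Ex/Em 480/540 over 3 min.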

Assay [6] in a line: p53 small molecule agonists, cell-based qHTS assay with human liver microsomes (AID 1963577).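 Further: p53 response element beta-lactamase reporter cells with liver microsomes plus NADPH.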 In outline:
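p53RE-bla cells; 5 h settle, 37 C/5% CO2; cpd + HLM 0.5 mg/mL + NADPH 0.5 mg/mL (final); 16 h 37 C; LiveBLAzer 2 h RT dark; fluorescence readout.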

A short description of assay [7]: p53 small molecule agonists, cell-based qHTS assay with rat liver microsomes (AID 1963578). In outline: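 Rat liver microsome activation: microsomes 0.5 mg/mL, NADPH 0.5 mg/mL final; p53RE-bla cells, 16 h 37 C; LiveBLAzer readout, 2 h RT dark.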
A short description of assay [8]: p53 small molecule agonists, cell-based qHTS assay: qHTS cell viability counter screen (AID 1963581). Further: nearly all actives have a fitted effect of over 45% in size. In short, it runs like this: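 Compounds are pinned onto HCT-116 p53RE-bla cells and left 16 h at 37 C. Following the reporter FRET read, ATP is quantified by CellTiter-Glo luminescence after 30 min at room temperature.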
The nature of assay [9]: p53 small molecule agonists, cell-based qHTS assay (AID 1963582; active means well fitted activation curve with a large enough effect in the signal ratio in the repeat runs, not every such curve was filed as active; the % refers to the signal ratio). In short, it runs like this: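 Agonist activity was scored from beta-lactamase FRET fluorescence in p53RE-bla cells treated 16 h at 37 C with compounds in DMSO, substrate incubation being 2 h at room temperature.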
The target of assay [10] is 5-hydroxytryptamine receptor 2A (Homo sapiens) (UniProt P28223). Nature of the assay: 5-hydroxytryptamine receptor 2A (HTR2A) small molecule antagonists, cell-based qHTS assay (AID 1963586). Further: nearly all actives have a fitted effect of over 45% in size. In short, it runs like this:
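Antagonist-mode intracellular calcium assay: DOI (4 nM) added after 5 min compound pre-incubation at room temperature to dye-loaded HTR2A-CHO cells. Fluorescence followed for 3 min, sampled every second.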

Assay [11] has the same target. In words: 5-hydroxytryptamine receptor 2A (HTR2A) small molecule agonists, cell-based qHTS assay (AID 1963587). Further: nearly all actives have a fitted effect of over 30% in size. In outline:
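HTR2A-CHO cells, plated 18 h at 37 C/5% CO2, dye-loaded 1 h at 37 C; compounds in DMSO added by pin tool (agonist mode). Intracellular calcium flux read as kinetic fluorescence on FDSS over 2 min at 1 s intervals.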

Assay [12] concerns the target Muscarinic acetylcholine receptor M1 (Homo sapiens) (UniProt P11229). In words: Cholinergic receptor muscarinic 1 (CHRM1) small molecule antagonists, cell-based qHTS assay (AID 1963588). Further: nearly all actives have a fitted effect of over 40% in size. In short, it runs like this:
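CHRM1-CHO calcium-flux assay, antagonist mode. Cells were seeded 18 h, dye-loaded 1 h at 37 C and given compound for 5 min at RT, then acetylcholine was added at 50nM. FDSS fluorescence was read 3 min; 15 concentrations, three runs.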

The target is the same in assay [13]. In words: Cholinergic receptor muscarinic 1 (CHRM1) small molecule agonists, cell-based qHTS assay (AID 1963589). Further: nearly all actives have a fitted effect of over 35% in size. In short, it runs like this: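 Stable CHRM1-CHO cells (human receptor) were incubated 18 h, dye-loaded for 1 h at 37 C and exposed to test compounds for agonist activity, with calcium-dependent fluorescence followed kinetically.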
Assay [14] can be described thus: cAMP Responsive Elements (CRE) small molecule antagonists, cell-based qHTS assay (AID 1963591; active means well fitted inhibition curve with a large enough effect in the signal ratio in the repeat runs, not every such curve was filed as active; the % refers to the signal ratio). In outline: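 qHTS in CRE-bla HEK 293T cells: compound in DMSO, then 0.25 uM NKH477 (final), 3 h at 37 °C/5% CO2; beta-lactamase FRET read-out after 2 h substrate incubation.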
For assay [15], the target named is Beta-2 adrenergic receptor (Homo sapiens) (UniProt P07550). In words: Adrenergic beta2 receptor (ADRB2) small molecule antagonists, cell-based qHTS assay (AID 1963592). Further: series mostly up to about 92 µM; nearly all actives have a fitted effect of over 50% in size. In short, it runs like this: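 Cells (CHO, stable ADRB2 overexpression) incubated 18-20hr at 37C; compounds added from DMSO; agonist mix (1nM isoproterenol, 100uM IBMX, 25uM Ro-20-1724) added; 0.5hr RT; d2-cAMP and anti-cAMP-cryptate added; 1hr RT; 665/615 nm read.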
Chain of Beta-2 adrenergic receptor (Homo sapiens) (P07550 whole entry, looked up): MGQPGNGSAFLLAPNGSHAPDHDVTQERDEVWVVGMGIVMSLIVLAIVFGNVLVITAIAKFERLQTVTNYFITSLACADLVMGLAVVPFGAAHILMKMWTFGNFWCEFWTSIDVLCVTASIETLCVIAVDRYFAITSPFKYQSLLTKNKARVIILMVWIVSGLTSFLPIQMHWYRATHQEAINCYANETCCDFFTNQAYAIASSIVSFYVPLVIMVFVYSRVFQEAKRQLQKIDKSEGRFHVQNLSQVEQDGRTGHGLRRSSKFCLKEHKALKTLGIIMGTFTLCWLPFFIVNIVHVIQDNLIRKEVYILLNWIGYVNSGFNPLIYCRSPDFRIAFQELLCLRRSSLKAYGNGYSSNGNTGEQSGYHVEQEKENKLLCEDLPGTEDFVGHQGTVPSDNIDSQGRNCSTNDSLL

For assay [16] the target is unchanged. Nature of the assay: Adrenergic beta2 receptor (ADRB2) small molecule agonists, cell-based qHTS assay (AID 1963593).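 Further: CHO cells stably overexpressing human ADRB2.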 In outline: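 CHO cells stably over-expressing ADRB2 were plated overnight at 37C, then dosed with compounds plus a stimulation mix containing 100uM IBMX and 25uM Ro-20-1724 for 0.5hr at room temperature. cAMP was measured by HTRF competition, 1hr.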

Assay [17] has as its target D(2) dopamine receptor (Homo sapiens) (UniProt P14416). In words: Dopamine D2 receptor (DRD2) small molecule agonists, cell-based qHTS assay (AID 1963594). Further: nearly all actives have a fitted effect of over 35% in size. In outline: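 HEK293 cells stably expressing DRD2 were cultured 24 h at 37 C, then given Ro20-1724 (0.1 mM final) and compounds for 10 min at room temperature. NKH477 (200nM) was then added for 30 min. cAMP was read by HTRF.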

Assay [18] shares this target. In words: Dopamine D2 receptor (DRD2) small molecule antagonists, cell-based qHTS assay (AID 1963595; active means well fitted inhibition curve with a large enough effect in the signal ratio in the repeat runs, with a control signal flat; the % refers to the signal ratio). In short, it runs like this:
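Antagonist mode in DRD2-HEK293 cells: after compound addition with 0.1 mM Ro20-1724, cells received quinpirole (12 nM) and NKH477 (200 nM) for 30 min at room temperature; HTRF cAMP read after 1 h detection.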

Assay [19] can be described thus: cAMP Responsive Elements (CRE) small molecule agonists, cell-based qHTS assay (AID 1963590). In outline:
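FRET-based beta-lactamase readout (LiveBLAzer B/G, 2 h RT) quantified CRE activation in HEK 293T CRE-bla cells after 3 h treatment with DMSO-dissolved compounds.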

Molecules are shown by their SMILES. Unmarked numbers belong to inactive results. Results filed as inconclusive are left out. Activity calls are given as the source filed them. Unless noted, the call rests on the fitted dose curve.
On the % scale 0 is the no-effect control and ±100 the full control effect.

Chain of Muscarinic acetylcholine receptor M1 (Homo sapiens) (P11229 whole entry, looked up): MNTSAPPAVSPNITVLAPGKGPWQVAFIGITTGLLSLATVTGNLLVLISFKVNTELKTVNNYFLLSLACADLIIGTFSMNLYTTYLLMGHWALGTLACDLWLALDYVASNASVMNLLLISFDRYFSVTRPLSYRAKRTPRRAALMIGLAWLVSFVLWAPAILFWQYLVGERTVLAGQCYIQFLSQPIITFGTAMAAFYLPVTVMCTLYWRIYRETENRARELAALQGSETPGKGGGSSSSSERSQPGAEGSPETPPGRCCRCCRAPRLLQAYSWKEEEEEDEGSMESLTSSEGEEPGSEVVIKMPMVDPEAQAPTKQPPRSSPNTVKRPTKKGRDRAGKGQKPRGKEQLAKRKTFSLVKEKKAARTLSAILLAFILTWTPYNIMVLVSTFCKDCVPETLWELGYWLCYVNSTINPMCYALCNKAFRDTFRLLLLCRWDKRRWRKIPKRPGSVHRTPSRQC
Chain of D(2) dopamine receptor (Homo sapiens) (P14416 whole entry, looked up): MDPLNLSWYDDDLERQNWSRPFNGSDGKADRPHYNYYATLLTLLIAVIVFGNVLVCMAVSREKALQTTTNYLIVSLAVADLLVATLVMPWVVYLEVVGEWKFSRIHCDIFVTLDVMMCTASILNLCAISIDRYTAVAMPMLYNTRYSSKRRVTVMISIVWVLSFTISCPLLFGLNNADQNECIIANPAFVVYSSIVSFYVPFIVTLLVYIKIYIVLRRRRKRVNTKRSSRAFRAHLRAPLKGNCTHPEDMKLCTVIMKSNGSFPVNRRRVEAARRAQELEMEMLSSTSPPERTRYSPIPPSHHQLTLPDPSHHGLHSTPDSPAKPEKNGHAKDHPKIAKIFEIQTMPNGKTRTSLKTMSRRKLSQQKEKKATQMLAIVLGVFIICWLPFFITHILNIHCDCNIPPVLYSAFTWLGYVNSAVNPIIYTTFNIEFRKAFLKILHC
Chain of Gonadotropin-releasing hormone receptor (Homo sapiens) (P30968 whole entry, looked up): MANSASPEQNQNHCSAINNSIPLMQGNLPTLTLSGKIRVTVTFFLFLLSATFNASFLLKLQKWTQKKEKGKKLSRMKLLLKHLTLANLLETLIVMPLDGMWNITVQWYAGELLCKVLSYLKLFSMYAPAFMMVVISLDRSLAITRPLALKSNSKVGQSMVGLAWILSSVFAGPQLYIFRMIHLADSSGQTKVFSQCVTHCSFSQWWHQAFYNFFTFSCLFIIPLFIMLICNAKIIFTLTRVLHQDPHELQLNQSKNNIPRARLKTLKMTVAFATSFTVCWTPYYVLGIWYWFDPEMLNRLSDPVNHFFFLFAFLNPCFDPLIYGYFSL
Chain of 5-hydroxytryptamine receptor 2A (Homo sapiens) (P28223 whole entry, looked up): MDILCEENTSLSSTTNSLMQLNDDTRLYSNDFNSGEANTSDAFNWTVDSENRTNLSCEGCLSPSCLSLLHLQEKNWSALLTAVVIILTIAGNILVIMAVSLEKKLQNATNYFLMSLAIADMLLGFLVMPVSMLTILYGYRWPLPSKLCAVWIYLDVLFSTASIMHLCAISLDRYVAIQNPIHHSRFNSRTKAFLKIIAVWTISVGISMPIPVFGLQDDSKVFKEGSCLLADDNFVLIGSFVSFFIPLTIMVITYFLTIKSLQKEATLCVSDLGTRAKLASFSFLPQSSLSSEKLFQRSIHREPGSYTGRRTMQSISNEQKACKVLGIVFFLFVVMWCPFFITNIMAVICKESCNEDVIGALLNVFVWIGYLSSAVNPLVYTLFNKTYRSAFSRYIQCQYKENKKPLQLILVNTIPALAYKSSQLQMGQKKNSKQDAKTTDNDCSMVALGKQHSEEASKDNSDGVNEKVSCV

With `CCCCCCCCCCCCCC`, the Potency entry in assay [1], in [2], in assay [3], in [4], in [5] and in assay [6] was “inactive” in each case. Also, the Potency entry in [7], in assay [8], in assay [9], in assay [10], in assay [11] and in assay [12] was “inactive” in each case. For the same compound, the Potency result in assay [13], in assay [14], in [15], in [16], in assay [17] and in [18] was “inactive” each time.
For `Cc1occc1S`, the Potency entry in assay [1], in assay [3], in assay [4], in assay [5], in [6] and in [7] was “inactive” in each case. Also, the Potency result in [8], in assay [9], in assay [10], in assay [11], in assay [12] and in assay [13] was “inactive” in each case. Moreover, the Potency result in assay [19], in assay [14], in assay [15], in assay [17] and in assay [18] was “inactive” each time. Besides, in assay [2], the Potency is 68.6 µM (active).
Consider `NC(=O)c1ncn([C@@H]2O[C@H](CO)[C@@H](O)[C@H]2O)c1O`, for which the Potency result in assay [1], in [2], in assay [3], in assay [4], in assay [5] and in assay [6] was “inactive” throughout. Also, the Potency result in assay [7], in [8], in assay [9], in [10], in assay [11] and in [12] was “inactive” each time. In addition, the Potency entry in [13], in [14], in assay [15], in [16] and in [18] was “inactive” throughout.
As to `COc1ccc(Br)c(C)c1`, the Potency result in [1], in assay [2], in assay [3], in assay [4], in assay [5] and in [6] was “inactive” each time. Further, the Potency entry in [7], in [8], in assay [9], in [10], in [11] and in [12] was “inactive” throughout. In addition, the Potency entry in assay [13], in assay [19], in assay [14], in [15], in assay [16] and in [17] was “inactive” in each case. The Potency result in assay [18] is “inactive”.
Turning to `O=C(O)CN(CCN(CC(=O)O)CC(=O)O)CCN(CC(=O)O)CC(=O)O`, the activity change, negative = cytotoxicity is -0.92% [at 19 µM] in assay [1] and -11.9% [at 13.5 µM] in assay [8]. For the same compound, the activity, positive = activation in [2] was -0.151% [at 19 µM]. The activity change in assay [3] is -0.364% [at 11.8 µM, active compounds read high]. Further, the activation was -1.13% [at 15.8 µM] in assay [4]; 1.29% [at 11.8 µM] in [5]; -9.98% [at 13.5 µM] in assay [6]; -0.423% [at 13.6 µM] in [7]; 12.4% [at 13.5 µM] in assay [9]; 7.55% [at 15.9 µM] in assay [11]. In addition, the activation in assay [13] is -0.409% [at 15.8 µM]; in [19], 1.22% [at 19 µM]; in assay [17], -12% [at 19 µM]. For the same compound, the activity, negative = inhibition in assay [10] is 10.6% [at 12.7 µM]; in [12], 9.64% [at 12.6 µM]. The activity change, negative = inhibition was 3.68% [at 18.9 µM] in assay [14], 2.09% [at 19 µM] in assay [15] and 6.7% [at 18.9 µM] in assay [18].
For `O=C(c1ccc2c(c1)C(=O)OC2=O)c1ccc2c(c1)C(=O)OC2=O`, the Potency entry in assay [1], in [2], in [3], in [4], in assay [5] and in assay [6] was “inactive” throughout. In addition, the Potency entry in assay [7], in assay [8], in [9], in [10], in [11] and in assay [12] was “inactive” throughout. Also, the Potency entry in [13], in assay [19], in assay [14], in assay [15] and in assay [17] was “inactive” each time.
For the compound `CCCCCCOC(=O)CC`, the Potency entry in assay [1], in assay [2], in assay [3], in [4], in [5] and in assay [6] was “inactive” each time. Further, the Potency entry in assay [7], in assay [8], in assay [9], in [11], in [12] and in [19] was “inactive” throughout. For the same compound, the Potency result in [14], in assay [15], in assay [16] and in assay [18] was “inactive” in each case.
In the case of `CCO/C([O-])=N/c1c[n+](N2CCOCC2)no1`, the Potency entry in [1], in assay [2], in [3], in assay [4], in assay [5] and in assay [6] was “inactive” in each case. The Potency result in assay [7], in assay [8], in assay [9], in [10], in assay [11] and in assay [12] was “inactive” each time. The Potency entry in [19], in [14], in assay [15], in assay [16], in assay [17] and in assay [18] was “inactive” in each case.

The record behind these values is PubChem BioAssay (Tox21).
